ChEMBL document CHEMBL1961873, “Compounds: GSK PKIS; Assays: Nanosyn kinase panel” (2012)

Key:
[1] = target: Mitogen-activated protein kinase 3 (Homo sapiens) (UniProt P27361); conditions: at 1 µM;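 also: values are mean percent inhibition of MAPK3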
[2] = target: SRSF protein kinase 3 (Homo sapiens) (UniProt Q9UPE1); conditions: at 0.1 µM
[3] = target: SRSF protein kinase 3 (Homo sapiens) (UniProt Q9UPE1); conditions: at 1 µM
[4] = target: Mitogen-activated protein kinase 14 (Homo sapiens) (UniProt Q16539); conditions: at 0.1 µM
[5] = target: Mitogen-activated protein kinase 14 (Homo sapiens) (UniProt Q16539); conditions: at 1 µM
[6] = target: Mitogen-activated protein kinase 11 (Homo sapiens) (UniProt Q15759); conditions: at 0.1 µM
[7] = target: Mitogen-activated protein kinase 11 (Homo sapiens) (UniProt Q15759); conditions: at 1 µM
[8] = target: T1, Mitogen-activated protein kinase 13 (Homo sapiens) (UniProt O15264); conditions: at 0.1 µM
T1 sequence (whole entry): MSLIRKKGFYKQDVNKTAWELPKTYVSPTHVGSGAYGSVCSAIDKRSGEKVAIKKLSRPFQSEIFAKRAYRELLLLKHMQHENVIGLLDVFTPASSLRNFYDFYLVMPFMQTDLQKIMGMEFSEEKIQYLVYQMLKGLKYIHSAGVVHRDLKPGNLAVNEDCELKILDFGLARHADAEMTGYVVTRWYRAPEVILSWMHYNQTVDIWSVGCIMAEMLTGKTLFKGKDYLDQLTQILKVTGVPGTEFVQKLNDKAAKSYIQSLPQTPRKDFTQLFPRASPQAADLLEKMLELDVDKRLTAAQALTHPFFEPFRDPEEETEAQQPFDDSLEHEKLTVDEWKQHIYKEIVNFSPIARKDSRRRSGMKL

[9] = target: T1, Mitogen-activated protein kinase 13 (Homo sapiens); conditions: at 1 µM
[10] = target: T2, Mitogen-activated protein kinase 12 (Homo sapiens) (UniProt P53778); conditions: at 0.1 µM
T2 sequence (whole entry): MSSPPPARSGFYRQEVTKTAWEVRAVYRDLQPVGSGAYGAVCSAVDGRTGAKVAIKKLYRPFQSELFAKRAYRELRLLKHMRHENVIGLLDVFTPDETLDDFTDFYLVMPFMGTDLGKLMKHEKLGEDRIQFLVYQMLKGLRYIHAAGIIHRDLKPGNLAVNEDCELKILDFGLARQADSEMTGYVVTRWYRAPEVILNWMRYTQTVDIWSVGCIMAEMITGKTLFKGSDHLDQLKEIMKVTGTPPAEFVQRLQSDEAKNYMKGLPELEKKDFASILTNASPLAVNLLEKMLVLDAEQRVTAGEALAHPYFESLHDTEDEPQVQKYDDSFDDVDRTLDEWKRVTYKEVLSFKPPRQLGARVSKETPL

Mitogen-activated protein kinase 3 (Homo sapiens), sequence (P27361 whole entry): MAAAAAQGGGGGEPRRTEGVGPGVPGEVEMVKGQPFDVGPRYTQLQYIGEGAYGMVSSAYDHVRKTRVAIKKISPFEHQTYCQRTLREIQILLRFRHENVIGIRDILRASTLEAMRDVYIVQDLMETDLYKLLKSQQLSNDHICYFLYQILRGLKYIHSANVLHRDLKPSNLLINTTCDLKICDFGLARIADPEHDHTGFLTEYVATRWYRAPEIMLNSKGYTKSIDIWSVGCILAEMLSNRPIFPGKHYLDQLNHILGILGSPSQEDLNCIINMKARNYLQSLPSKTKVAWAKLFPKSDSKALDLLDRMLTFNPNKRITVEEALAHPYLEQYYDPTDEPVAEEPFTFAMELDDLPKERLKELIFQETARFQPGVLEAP
Mitogen-activated protein kinase 14 (Homo sapiens), sequence (Q16539 whole entry): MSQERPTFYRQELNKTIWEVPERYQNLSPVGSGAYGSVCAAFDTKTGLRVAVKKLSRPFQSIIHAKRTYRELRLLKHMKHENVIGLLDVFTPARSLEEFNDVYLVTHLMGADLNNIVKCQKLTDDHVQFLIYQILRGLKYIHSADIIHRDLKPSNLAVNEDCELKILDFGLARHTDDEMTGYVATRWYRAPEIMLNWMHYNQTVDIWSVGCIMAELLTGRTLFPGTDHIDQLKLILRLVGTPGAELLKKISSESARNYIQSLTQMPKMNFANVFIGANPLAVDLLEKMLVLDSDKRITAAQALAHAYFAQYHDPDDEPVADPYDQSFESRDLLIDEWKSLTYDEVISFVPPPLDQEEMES
Mitogen-activated protein kinase 11 (Homo sapiens), sequence (Q15759 whole entry): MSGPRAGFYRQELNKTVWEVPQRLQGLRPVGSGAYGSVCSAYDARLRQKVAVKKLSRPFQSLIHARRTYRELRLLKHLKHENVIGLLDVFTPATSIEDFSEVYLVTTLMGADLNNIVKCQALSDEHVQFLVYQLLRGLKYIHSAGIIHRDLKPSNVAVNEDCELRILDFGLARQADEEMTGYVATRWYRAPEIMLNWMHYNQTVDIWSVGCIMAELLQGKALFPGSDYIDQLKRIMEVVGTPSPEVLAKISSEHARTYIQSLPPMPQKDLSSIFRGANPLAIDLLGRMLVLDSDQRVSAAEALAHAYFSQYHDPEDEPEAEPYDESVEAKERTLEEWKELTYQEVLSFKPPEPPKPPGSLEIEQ
SRSF protein kinase 3 (Homo sapiens), sequence (Q9UPE1 whole entry): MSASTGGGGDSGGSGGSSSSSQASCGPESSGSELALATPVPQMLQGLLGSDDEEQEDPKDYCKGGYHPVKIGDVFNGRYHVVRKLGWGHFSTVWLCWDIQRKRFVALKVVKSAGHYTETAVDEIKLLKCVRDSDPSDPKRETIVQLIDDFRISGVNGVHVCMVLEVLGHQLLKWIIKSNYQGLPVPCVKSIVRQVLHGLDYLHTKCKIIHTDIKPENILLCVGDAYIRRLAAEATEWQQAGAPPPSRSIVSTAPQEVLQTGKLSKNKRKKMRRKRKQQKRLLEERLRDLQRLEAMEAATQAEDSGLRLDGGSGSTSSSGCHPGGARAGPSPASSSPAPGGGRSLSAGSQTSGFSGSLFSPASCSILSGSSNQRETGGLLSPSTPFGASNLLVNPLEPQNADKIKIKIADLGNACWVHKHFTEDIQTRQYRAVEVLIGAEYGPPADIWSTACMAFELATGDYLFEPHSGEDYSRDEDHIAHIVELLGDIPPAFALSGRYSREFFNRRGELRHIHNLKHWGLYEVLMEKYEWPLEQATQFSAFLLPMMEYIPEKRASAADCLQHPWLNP

| SMILES | inhibition [1] [%] | inhibition [2] [%] | inhibition [3] [%] | inhibition [4] [%] | inhibition [5] [%] | inhibition [6] [%] | inhibition [7] [%] | inhibition [8] [%] | inhibition [9] [%] | inhibition [10] [%] |
| --- | --- | --- | --- | --- | --- | --- | --- | --- | --- | --- |
| C[C@@H](Oc1cc(-n2cnc3ccc(OCC4CCN(C)CC4)cc32)sc1C(N)=O)c1ccccc1C(F)(F)F | -0.11 | 0.22 | 0.15 | -2.1 | 1.86 | 1.51 | 3.33 | -2.92 | -3.87 | -1.88 |
| c1ccc(Nc2ncc(-c3ccccc3)o2)cc1 | 4.13 | -1.27 | -0.17 | 9.09 | 11.8 | 5.86 | 5.93 | 4.95 | 4.65 | 2.89 |
| COc1ccc2ncnc(Nc3ccc(OCc4ccccc4)cc3)c2c1 | 4.61 | -1.92 | 0.73 | 5.87 | 10.2 | 2.79 | 7.38 | 0.25 | 1.34 | -0.24 |
| CS(=O)(=O)Nc1cccc(-c2ccc3c(NC(=O)C4CC4)n[nH]c3c2)c1 | 1.38 | -2.12 | -0.78 | -1.33 | 6.14 | 2.35 | 10.1 | -1.65 | 1.02 | 1.49 |
| COC(=O)c1cncc(/C=C/c2c(C)cc(O)cc2C)c1 | 3.36 | 1.31 | 1.48 | 1.5 | 5.57 | 0.99 | 3.92 | 1.59 | 4.29 | -1.81 |
| OCc1ccc(-c2nc(-c3ccccn3)c(-c3ccc4c(c3)OCO4)[nH]2)cc1 | 1.38 | 1.23 | -0.15 | 4.43 | 14.9 | 4.13 | 4.4 | 3.05 | 4.05 | 0.63 |
| CN(C)CCCn1c(-c2nonc2N)nc2cnccc21 | 2.88 | -1.86 | -1.05 | 5.93 | 12.9 | 3.87 | 8.3 | 1.23 | 4.99 | 3.33 |
| O=C1Nc2ccccc2/C1=C/Nc1ccc2[nH]c(=O)[nH]c2c1 | 3.88 | -2.26 | -0.78 | 11.6 | 11.5 | 5.12 | 9.63 | 3.8 | 4.97 | 0.57 |
| Nc1ccc(C#Cc2cncnc2Nc2ccc(OCc3cccc(F)c3)c(Cl)c2)cc1 | 1.8 | -1.31 | -1.26 | 7.8 | 8.07 | 5.64 | 6.16 | 2.44 | 1.41 | 2.15 |
| COc1cccc(-n2nc(C)c3c(N/N=C(\C)c4ccncc4)ncnc32)c1 | -1.26 | -0.29 | -1.75 | 1.46 | 0.91 | 1.51 | 0.17 | -0.04 | -0.68 | -0.13 |
| Cc1cc(-c2ccccn2)cc(C)c1/C=C/c1cncc(-c2nn[nH]n2)c1 | 3.69 | -0.25 | -1.02 | 7.59 | 12.9 | 3.45 | 1.89 | 4.85 | 4.9 | 3.27 |
| Nc1nccc(-c2c(-c3ccc(F)cc3)ncn2CCCN2CCOCC2)n1 | 5.63 | -3.36 | -1.79 | 21.2 | 64.9 | 6.8 | 20.2 | 2.28 | 5.09 | 1.09 |
| Cc1ccc(Nc2ccnc(Nc3cccc(C(N)=O)c3)n2)cc1O | 5.1 | 0.91 | 7.12 | 4.41 | 28 | 3.7 | 17.7 | -1.12 | 4.69 | -1.03 |
| CN1CCN(C(=O)c2ccc(NC(=O)Nc3ccc(N(C)c4ccnc(Nc5ccc(CS(C)(=O)=O)cc5)n4)cc3)cc2)CC1 | 4.83 | -0.32 | -1.14 | 3.65 | 4.32 | 3.2 | 3.23 | 1.15 | 1.91 | 1.54 |
| COc1cc(/C=N/Nc2ncnc3c2cnn3C(C)C)ccc1O | 2.88 | -2.39 | -1.29 | 1.82 | 3.92 | 0.99 | 2.61 | 1.12 | 3.06 | 1.85 |
| Cc1cc(O)cc(C)c1/C=C/c1cncc(C(=O)N(C)C)c1 | 2.75 | 1.6 | 2.35 | 5.83 | 7.03 | 3.38 | 8.48 | 1.6 | 3.68 | 4.71 |
| CCn1c(-c2nonc2N)nc2ccc(F)cc21 | 7.45 | -2.41 | -1.12 | 5.24 | 8.37 | 7.69 | 9.2 | 2.3 | 6.26 | 3.81 |

| SMILES | inhibition [1] [%] | inhibition [2] [%] | inhibition [3] [%] | inhibition [4] [%] | inhibition [5] [%] | inhibition [6] [%] | inhibition [7] [%] | inhibition [8] [%] | inhibition [9] [%] | inhibition [10] [%] |
| --- | --- | --- | --- | --- | --- | --- | --- | --- | --- | --- |
| Nc1nccc(-c2c(-c3ccc(F)cc3)nn3cc(C(F)(F)F)ccc23)n1 | 2.32 | -1.48 | -1.99 | 7.89 | 47.2 | 4.49 | 10.5 | 0.69 | -1.62 | 1.12 |
| [O-][S+]1CCN(Cc2ccc(-c3ccc4ncnc(Nc5ccc(OCc6ccccc6)c(Cl)c5)c4c3)o2)CC1 | 2.24 | -1.59 | 0.03 | 16.9 | 20.8 | 1.98 | 5.76 | 1.28 | 0.19 | 0.47 |
| NS(=O)(=O)c1cccc(-c2cc3ccncc3cc2OCc2ccccc2)c1 | 4.26 | -0.37 | -1.61 | 2.47 | 8.87 | 3.17 | 5.6 | -1.11 | 5.95 | 0.96 |
| Oc1cccc(-c2nc(-c3ccccc3)[nH]c2-c2ccncc2)c1 | 5.5 | 1.08 | 12.3 | 34.9 | 71.1 | 10.7 | 47.7 | 1.41 | 3.86 | -0.21 |
| CN(c1ccc(NC(=O)Nc2ccc(OC(F)(F)F)cc2)cc1)c1ccnc(Nc2cccc(S(N)(=O)=O)c2)n1 | 3.33 | -1.09 | 16.6 | 4.8 | 13.6 | 4.81 | 16.7 | 2.86 | 6.6 | 2.28 |
| Cc1ccc2c(c1)/C(=N/Nc1ccc(S(N)(=O)=O)cc1)C(=O)N2 | 1.36 | -0.75 | -2.57 | 1.29 | 5.27 | 3.1 | 6.52 | -0.85 | 0.5 | 0.27 |
| O=C(Nc1ccc(Oc2ccc3[nH]c(NC(=O)c4ccco4)nc3c2)cc1)Nc1cc(C(F)(F)F)ccc1F | 2.24 | 2.34 | 39.6 | 4.66 | 39.4 | 4.14 | 31.7 | 1.18 | 1.53 | -4.43 |
| CCCN1CCCC(c2ccc(Nc3nc(Nc4cc(F)ccc4C(N)=O)c4cc[nH]c4n3)c(OC)c2)C1 (stereo not given) | 9.65 | 4.66 | 28.2 | 13.9 | 17.1 | 7.57 | 14.5 | 6.1 | 7.07 | 3.99 |
| Nc1nccc(C#Cc2cncnc2Nc2ccc(OCc3cccc(F)c3)c(Cl)c2)n1 | 1.04 | 0.77 | -0.42 | 2.98 | 7.42 | 0.46 | 4.43 | 1.14 | 4.65 | 0.02 |
| CN(C)C(=O)O[C@@H]1CN[C@@H](C#Cc2cc3ncnc(Nc4ccc(OCc5cccc(F)c5)c(Cl)c4)c3s2)C1 | 1.36 | -1.41 | -1.97 | 5.64 | 2.87 | 3.3 | 6.17 | 1.12 | 1.11 | 0.57 |
| NC(=O)c1sc(-n2cnc3ccccc32)cc1OCc1ccccc1Br | 4.22 | -0.27 | -0.72 | 8.45 | 23.1 | 1.2 | 4.68 | 4.65 | 5.08 | 3.45 |
| COc1cc2ncnc(Nc3ccc4c(cnn4Cc4ccccc4)c3)c2cc1OC | 3.12 | -1.9 | -0.51 | 4.33 | 3.94 | 1.39 | 1.39 | 3.21 | 2.74 | 2.87 |
| CS(=O)(=O)CCNCc1nc(-c2ccc3ncnc(Nc4ccc(OCc5cccc(C(F)(F)F)c5)cc4)c3c2)cs1 | 1.69 | 0.88 | -1.85 | 4.2 | 3.19 | 2.78 | 1.51 | 1.27 | 2.16 | 0.83 |
| Cc1ccc(C(=O)NC2CC2)cc1-c1ccc2[nH]ncc2c1 | -2.12 | 2.03 | -0.89 | 3.93 | 52.8 | 4.23 | 28.2 | -4.94 | -5.34 | -3.26 |
| COc1cccc(-n2ncc3c(N/N=C/c4ccc(S(C)(=O)=O)cc4)ncnc32)c1 | 1.55 | -0.64 | 1 | -3.8 | 4.7 | 0.81 | 1.99 | 1.44 | 6.79 | 2.12 |
| O=C1Nc2ccc(-c3cccnc3)cc2C1=Cc1cc(Br)c(O)c(Br)c1 | 1.77 | 1.44 | 1.95 | 5.87 | 7.67 | 1.48 | 1.36 | 1.39 | 3.3 | 2.25 |
